Bioassay records (PubChem BioAssay)
PHOSPHO1 block: PubChem AID 1565; Phosphoethanolamine/phosphocholine phosphatase (Homo sapiens), Q8TCT1; inhibition, % at 13.3 µM; recombinant PHOSPHO1, absorbance phosphatase assay; 290,000 compounds, 1.1% hits; in the data active = inhibition above about 60%
Target sequence (Q8TCT1 whole entry, looked up): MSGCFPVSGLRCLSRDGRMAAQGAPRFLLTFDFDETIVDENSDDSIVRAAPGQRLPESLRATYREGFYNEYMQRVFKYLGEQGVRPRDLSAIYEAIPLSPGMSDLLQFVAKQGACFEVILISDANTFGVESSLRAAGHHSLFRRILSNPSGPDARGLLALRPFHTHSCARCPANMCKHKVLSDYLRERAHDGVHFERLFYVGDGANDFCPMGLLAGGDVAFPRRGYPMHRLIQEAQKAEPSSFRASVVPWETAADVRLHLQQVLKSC
APOBEC3A inh: APOBEC3A ssDNA deaminase inhibitors, primary screen, selectivity assay for APOBEC3G inhibitor project, biochemical, FAM/TAMRA oligo cleavage fluorescence; DNA dC->dU-editing enzyme APOBEC-3A (Homo sapiens), P31941; recombinant A3A, FAM/TAMRA ssDNA deamination fluorescence; inhibition, % at 20 µM; 330,000 compounds, 0.41% hits;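 active = at least 40% inhibition at 20 µM here, with at most 30% in a related deaminase screen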;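 also: plate controls were A3A with DMSO for no effect and wells lacking A3A enzyme for full effect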
rCAG RNA binder: binders of r(CAG) RNA repeats, primary screen, biochemical, fluorescence; 370,000 compounds, 1.3% hits; inhibition, % at 3 µM; AID 651821, 2012; r(CAG) RNA repeat, TO-PRO-1 dye displacement fluorescence;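 active = inhibition above the plate cutoff, the mean of all test compounds on that plate plus 3 SD, cut at about 35% in these data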;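 also: 0% = DMSO alone and 100% = 100 µM mitoxantrone as full dye displacement; higher means more dye released from RNA so lower well fluorescence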
aDG glyco act: activators of alpha-DG glycosylation, primary screen, uHTS, Pro5-aDG cells, AlphaScreen; alpha-DG glycosylation AlphaScreen (IIH6); 0% Pro5, 100% B10-LARGE cell signal; activation, % at 10 µM; 360,000 compounds, 0.22% hits; AID 624168, 2012;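 active = activation of at least 8% versus controls, or a plate z-score of at least 8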;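 also: Pro5 are CHO cells carrying HIG-tagged alpha-DG that lacks glycosylation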
A3G deaminase: APOBEC3G DNA deaminase inhibitors, primary screen, biochemical, fluorescence, single-stranded DNA substrate, uHTS | 330,000 compounds, 0.28% hits | recombinant A3G, ssDNA deamination FAM/TAMRA fluorescence | inhibition, % at 20 µM | DNA dC->dU-editing enzyme APOBEC-3G (Homo sapiens), Q9HC16;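 active = inhibition of at least 40% at 20 µM, with no more than 30% in the related APOBEC3A deaminase screen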;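 also: plate controls were DMSO wells with A3G for no effect and wells lacking A3G enzyme for full effect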
Target sequence (Q9HC16 whole entry, looked up): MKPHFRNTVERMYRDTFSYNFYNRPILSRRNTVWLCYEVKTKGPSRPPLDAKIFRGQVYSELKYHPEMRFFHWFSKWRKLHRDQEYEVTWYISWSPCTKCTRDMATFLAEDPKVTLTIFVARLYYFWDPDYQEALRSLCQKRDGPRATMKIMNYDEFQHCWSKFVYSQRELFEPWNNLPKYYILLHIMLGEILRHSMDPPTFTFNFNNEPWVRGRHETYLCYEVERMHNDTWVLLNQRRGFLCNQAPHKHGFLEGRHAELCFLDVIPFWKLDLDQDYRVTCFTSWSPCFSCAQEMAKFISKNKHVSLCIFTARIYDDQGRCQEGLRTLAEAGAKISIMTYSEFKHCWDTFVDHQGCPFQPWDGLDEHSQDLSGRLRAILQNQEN
ALR inh: inhibitors of human ALR sulfhydryl oxidase, primary screen, biochemical, H2O2 detection, HRP-luminol luminescence, single point; FAD-linked sulfhydryl oxidase ALR (Homo sapiens), P55789; AID 485317, 2010; inhibition, % (concentration not given with the values); purified ALR, DTT oxidation; 290,000 compounds, 3.8% hits;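 active = mean replicate inhibition above about 79%, with every replicate also reaching it, limit read from the data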
rCAG bind conf: small molecules binding CAG repeat RNA – biochemical, fluorescence, confirmation. shares compounds with rCAG RNA binder. AID 652065, 2013. r(CAG) RNA repeat, TO-PRO-1 dye displacement fluorescence. 4,300 compounds, 70% hits. inhibition, % at 3 µM;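 active = inhibition above a per-plate cutoff, the mean inhibition of sample wells plus 3 SD, cut at about 35% in these data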;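 also: loss of TO-PRO-1 fluorescence as compound displaces dye from 1x1 AA loop RNA; 0% = DMSO only wells and 100% = 100 µM mitoxantrone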
DNA CAG counter: displacement of TO-PRO-1 from CAG DNA duplex, counter-screen for rCAG RNA repeat binder project, biochemical, fluorescence, TO-PRO-1 dye, d(CAG) DNA oligo; shares compounds with rCAG RNA binder; d(CAG) DNA oligo TO-PRO-1 dye displacement; inhibition, % at 3 µM; 4,300 compounds, 94% hits; AID 652068, 2013;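 active = inhibition above its plate's cutoff, the mean test-well inhibition plus 3 SD, cut at about 4.8% in these data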;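 also: 0% = DNA dye mix with DMSO and 100% = 100 µM mitoxantrone; hits displace the dye from DNA and so lower well fluorescence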
dCAG dye DR: inhibitors of DNA CAG/GTC TO-PRO-1 complex, dose response, counter-screen for rCAG RNA repeat binder project, biochemical, fluorescence, TO-PRO-1 dye | IC50, µM | AID 686960, 2013 | DNA CAG/GTC duplex TO-PRO-1 dye displacement fluorescence | 250 compounds, 20% hits | shares compounds with rCAG RNA binder; in the data active = IC50 below about 10 µM
Starred values were filed as active, the others as inactive; i = inactive; ? = inconclusive; nt = not tested or not shown. A selection: hits, their analogues and other compounds. The true share with any hit is near 5.4%.

SMILES	PHOSPHO1 block	APOBEC3A inh	rCAG RNA binder	aDG glyco act	A3G deaminase	ALR inh	rCAG bind conf	DNA CAG counter	others
Cc1ccc(C(=O)Nc2ccccc2C(=O)NC(Cc2ccccc2)C(=O)O)cc1 (configuration not stated)	29	0	43*	0	-6	58	38*	8.7*
CCOC(=O)N1CCN(C(=O)C[C@H]2C[C@@]3(C(=O)OC)C(=C[C@H](COCc4ccccc4)O[C@@H]3C)N(Cc3ccc(Cl)cc3Cl)C2=O)CC1	nt	nt	9	nt	nt	nt	nt	nt
CC[C@H](C)[C@H]1CNC(=S)N1CC1CCN(CCC23CC4CC(CC(C4)C2)C3)CC1	nt	nt	0	1	nt	nt	nt	nt
CCOC(=O)N1CCN(C(=O)C[C@H]2C[C@@]3(C(=O)OCC)CCCC4=C3N(CCC4)C2=O)CC1	nt	nt	0	nt	nt	nt	nt	nt
CC(=O)NC(Cc1ccccc1)P(=O)(O)O (configuration not stated)	nt	nt	0	nt	nt	nt	nt	nt
CCCOc1ccc(C2C(C(=O)c3cc4ccccc4o3)=C(O)C(=O)N2c2cc(C)on2)cc1OC (configuration not stated)	13	-3	40*	0	-3	14	76*	42*
Cc1ccc(/C=C2\S/C(=N/S(=O)(=O)c3cccs3)NC2=O)cc1	-3	-1	60*	0	-4	47	65*	24*
Cc1ccc(-c2c(NC(=O)c3cccc(C)c3)nc3ncccn23)cc1	nt	nt	5	nt	nt	nt	nt	nt
C/C(CC(=O)N1CCN(C=O)CC1)=N\NC(=O)c1ccc([N+](=O)[O-])cc1	1	-2	2	0	-5	-5	nt	nt
CC1CCCN(CC(=O)Nc2ccc(S(=O)(=O)N3C(C)CCCC3C)cc2)C1 (configuration not stated)	nt	nt	-1	0	nt	nt	nt	nt
Cc1ccc(NC(=O)c2ccccc2NS(=O)(=O)c2ccc(Cl)s2)cc1	-6	0	85*	1	-8	nt	72*	34*
Cn1c2ccccc2c2cc(/C=C(\NC(=O)c3ccccc3)C(=O)O)ccc21	-5	0	37*	0	-3	86*	26	8.0*
NC(CCc1ccccc1)c1csc(NC(=O)Nc2cccc(Cl)c2)n1 (configuration not stated)	nt	nt	47*	1	nt	nt	40*	9.8*
COc1ccc([C@H]2OC(=O)C[C@@H]2C(=O)N2CCN(c3ccccc3F)CC2)cc1OC	nt	nt	2	nt	nt	nt	nt	nt
O=C(NCc1ccc2c(c1)OCO2)c1nc(S(=O)(=O)Cc2ccccc2F)ncc1Cl	22	5	2	2	0	3	nt	nt
CCOC(=O)c1ccc(S(=O)(=O)Nc2nc3cc(S(=O)(=O)NC4=NCCCCC4)ccc3s2)cc1	-8	2	59*	0	-14	97*	56*	23*
CCOc1cc(/C=C2\C(=N)N3N=C(S(C)(=O)=O)SC3=NC2=O)ccc1OCCOc1cccc(OC)c1	20	1	49*	0	-3	nt	92*	73*
Cc1ccc(Oc2ccc(NS(=O)(=O)c3cccc(C(=O)O)c3)cc2)cc1	nt	0	38*	0	-2	50	38*	10*
COc1ccc(-n2nc(C(=O)NCC(=O)NCCC3=CCCCC3)c3ccccc3c2=O)cc1OC	12	0	36*	0	-6	-6	5	7.3*
CC(=O)Nc1ccc(NC(=O)c2ccc(NS(=O)(=O)c3cc(C(C)(C)C)cc(C)c3C)cc2)cc1	10	0	-11	0	-3	-1	nt	nt
CCCC[C@H](C(=O)N(C)c1cccc(OC)c1)[C@@H](O)c1ccc(C(C)=O)cc1	nt	nt	-1	nt	nt	nt	nt	nt
Cc1cc(/C=C2\SC(=S)NC2=O)c(C)n1C1CC1	-73	1	36*	1	-5	?	23	7.1*
Nn1cnnc1SCC(=O)Nc1ccc2c(c1)OCO2	20	-4	nt	0	-6	-13	nt	nt
CCOC(=O)[C@]12CCCCC/C=C\1N(CCc1ccc(Cl)cc1)C(=O)[C@H]2CC(=O)NCCCOC	nt	nt	0	nt	nt	nt	nt	nt
COc1cc(/C=C2/C(=O)NN(c3ccc(Cl)c(Cl)c3)C2=O)cc([N+](=O)[O-])c1O	22	nt	99*	0	nt	98*	66*	23*
SMILES	PHOSPHO1 block	APOBEC3A inh	rCAG RNA binder	aDG glyco act	A3G deaminase	ALR inh	rCAG bind conf	DNA CAG counter	others
Cc1ccc(C(=O)Nc2ccccc2C(=O)NC(Cc2c[nH]c3ccccc23)C(=O)O)cc1 (configuration not stated)	10	0	61*	0	-1	13	63*	24*
Cc1ccc(C)c(OCC(=O)Nc2ccc(C(=O)O)cc2NC(=O)COc2cc(C)ccc2C)c1	26	-5	74*	0	-4	7	75*	40*
COC(=O)c1ccc2c(c1)SC1=C(CCCC1=O)N2	14	-3	-12	0	-7	34	nt	nt
CCNc1nc(OCCNS(=O)(=O)c2cc(C)ccc2C)nc(N(C)C)n1	-25	-1	1	0	-3	-1	nt	nt
COc1cc2c(cc1NC(=O)CSc1nnc(-c3cnccn3)n1-c1ccc(C)cc1)oc1ccccc12	nt	nt	9	nt	nt	nt	nt	nt
O=C(COc1ccccc1/C=C1\SC(=O)NC1=O)Nc1ccccc1	-7	-1	35*	0	-4	nt	48*	15*
Cc1ccccc1CN1CCCCC(NC(=O)c2ccccc2F)C1=O (configuration not stated)	nt	nt	3	nt	nt	nt	nt	nt
CCc1nc(SCc2ccccn2)[nH]c(=O)c1C	17	6	-1	0	-6	-4	nt	nt
Cc1ccc(C(C)C)c(OCc2ccc(C(=O)N/N=C/c3ccc(C(=O)O)cc3)cc2)c1	30	-8	18	0	-3	-4	nt	nt
NC(=O)c1ccc(N2CCCCC2)c(N2C(=O)C3C4C=CC(C4)C3C2=O)c1 (configuration not stated)	-14	-10	3	0	-5	-3	nt	nt
O=C(COC(=O)c1ccc(NS(=O)(=O)c2cccs2)cc1O)NCc1ccccc1	43	0	38*	0	-5	6	25	6.4*
O=C(CSc1nnc(-c2ccccn2)n1-c1ccccc1)c1ccc2c(c1)OCO2	nt	nt	4	nt	nt	nt	nt	nt
